From PubChem BioAssay (NCATS)
Activity calls are given as the source filed them. Calls follow the shape of the dose curve; as a rule, active = well fitted curve in the direction sought with a large enough effect; inconclusive = small, poorly fitted or top-dose-only effect, or another doubt; inactive = no such curve, though single readings can be large; an effect the other way counts as inactive or inconclusive.

What follows are compounds tested against Alpha-galactosidase A (Homo sapiens) (UniProt P06280) (assay: Counterscreen for Glucocerebrosidase Inhibitors: qHTS Assay for Human alpha-Galactosidase at pH 4.5 (AID 992; also: 0% is about no effect)). Settings: purified enzyme, fluorogenic substrate; series mostly up to 76.9 µM; activity change, negative = inhibition: at the top concentration.
In short: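 Citrate buffer pH 4.5, Tween-20 0.005%. Enzyme 2 nM, substrate 80 uM, 20 min RT. Stop pH 10. Fluorescence Ex 365/Em 440. AC50 by Hill fit.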

Alpha-galactosidase A (Homo sapiens), sequence (P06280 whole entry, looked up): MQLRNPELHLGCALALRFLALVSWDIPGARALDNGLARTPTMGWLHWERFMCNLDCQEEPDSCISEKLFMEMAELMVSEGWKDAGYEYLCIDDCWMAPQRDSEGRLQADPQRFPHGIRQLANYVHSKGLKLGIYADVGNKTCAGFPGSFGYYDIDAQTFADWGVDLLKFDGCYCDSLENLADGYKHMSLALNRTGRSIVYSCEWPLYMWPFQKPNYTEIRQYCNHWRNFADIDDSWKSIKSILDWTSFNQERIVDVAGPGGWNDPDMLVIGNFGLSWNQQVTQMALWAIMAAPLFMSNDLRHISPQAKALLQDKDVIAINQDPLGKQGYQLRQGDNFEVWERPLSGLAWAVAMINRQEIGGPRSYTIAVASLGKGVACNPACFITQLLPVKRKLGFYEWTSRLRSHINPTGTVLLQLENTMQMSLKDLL

Structure (SMILES) | activity change, negative = inhibition
NCCCCC(=O)O | -2.21% (inactive)
O=c1[nH]c2cc(C(F)(F)F)ccc2n1-c1cc(C(F)(F)F)ccc1O | -2.32% (inactive)
CN1CCc2cc(NC(=O)Nc3cccnc3)ccc21 | -4.81% (inactive)
CCCN(CC1CC1)c1nc(C)nc(Nc2c(Cl)cc(Cl)cc2Cl)c1Cl | -4.09% (inactive)
CN=c1nc(-c2ccccc2)n(-c2ccccc2)s1 | 3.07% (inactive)
COC(=O)c1c(C)[nH]c(C)c1C(=O)c1ccccc1Cc1ccccc1 | -6.6% (inactive)
NCCSSCCN | -0.459% (inactive)
O=S(=O)(c1cccc2c(I)cccc12)N1CCCNCC1 | -3.83% (inactive)
NC[C@@H]1O[C@H](C23CC4CC(CC(C4)C2)C3)Cc2c1ccc(O)c2O | 0.0928% (inactive)
CC(C)(C=O)Cc1cc(C(C)(C)C)c(O)c(C(C)(C)C)c1 | -3.27% (inactive)
O=C1C(SCCO)=C(SCCO)C(=O)c2ccccc21 | 1.28% (inactive)
Fc1ccc(C(OCCCc2cnc[nH]2)c2ccc(F)cc2)cc1 | -7.23% (inactive)
Cn1cc(C2=C(c3ccc(Cl)cc3Cl)C(=O)NC2=O)c2ccccc21 | -2.41% (inactive)
COc1ccccc1CNCCCCCCNCCCCCCCCNCCCCCCNCc1ccccc1OC | -9.37% (inactive)
N#C/C(=C\c1ccc(O)c(O)c1)C(=O)c1ccc(O)c(O)c1 | -0.672% (inactive)
O=c1[nH]c2ccccc2n1CCCN1CCN(C(c2ccccc2)c2ccccc2)CC1 | -6.65% (inactive)
O=c1[nH]c2cc(Cl)c(Cl)cc2[nH]c1=O | -4.98% (inactive)
O=C(Nc1ccccc1)c1cc([N+](=O)[O-])ccc1Cl | -0.507% (inactive)
O=C(O)c1cc(=O)c2c(Cl)cc(Cl)cc2[nH]1 | -0.715% (inactive)
C[C@@H](NC(=O)/C(C#N)=C/c1ccc(O)c(O)c1)c1ccccc1 | -2.32% (inactive)
O=C(c1cc(O)c(O)c([N+](=O)[O-])c1)c1ccccc1F | -4.46% (inactive)
Clc1ccc(N2CCN(Cc3c[nH]c4ncccc34)CC2)cc1 | -5.67% (inactive)
COc1cc(OC)c(/C=C2/C(=O)Nc3ccccc32)c(OC)c1 | 5.61% (inactive)
CC(C)NC[C@H](O)COc1cccc2[nH]ccc12 | -2.06% (inactive)
N#C/C(=C\c1ccc(O)c(O)c1)C(=O)NCc1ccccc1 | 0.467% (inactive)
NCCNC(=O)c1ncsc1-c1cccc(F)c1 | -1.14% (inactive)
N[C@H](CCCP(=O)(O)O)C(=O)O | 3.18% (inactive)

These compounds were tested against alpha-glucosidase (Oryza sativa, rice) (UniProt Q653V4) (assay: Counterscreen for Glucocerebrosidase Inhibitors: qHTS Assay for Rice alpha-Glucosidase at pH 5.0 (AID 997;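 also: 0% = full activity with enzyme and -100% = basal without enzyme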)). Settings: rice alpha-glucosidase enzyme activity; series mostly up to 76.9 µM; activity change, negative = inhibition: at the top concentration.
In short: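 Endpoint fluorogenic assay at pH 5.0: compounds (0.7 nM to 77 uM) titrated against 4 nM rice enzyme and 400 uM 4-MU-alpha-glucoside for 20 min at room temperature; NaOH/glycine stop, read ex 365/em 440 nm, Hill-fitted AC50.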

Structure (SMILES) | activity change, negative = inhibition
NCCCCC(=O)O | -5.21% (inactive)
O=c1[nH]c2cc(C(F)(F)F)ccc2n1-c1cc(C(F)(F)F)ccc1O | 0.402% (inactive)
CN1CCc2cc(NC(=O)Nc3cccnc3)ccc21 | -0.702% (inactive)
CCCN(CC1CC1)c1nc(C)nc(Nc2c(Cl)cc(Cl)cc2Cl)c1Cl | -2.62% (inactive)
CN=c1nc(-c2ccccc2)n(-c2ccccc2)s1 | -2.7% (inactive)
COC(=O)c1c(C)[nH]c(C)c1C(=O)c1ccccc1Cc1ccccc1 | -6.66% (inactive)
NCCSSCCN | 0.155% (inactive)
O=S(=O)(c1cccc2c(I)cccc12)N1CCCNCC1 | -1.93% (inactive)
NC[C@@H]1O[C@H](C23CC4CC(CC(C4)C2)C3)Cc2c1ccc(O)c2O | 1.6% (inactive)
CC(C)(C=O)Cc1cc(C(C)(C)C)c(O)c(C(C)(C)C)c1 | -4.88% (inactive)
O=C1C(SCCO)=C(SCCO)C(=O)c2ccccc21 | -2.27% (inactive)
O=C(Nc1cccc(C(=O)Nc2ccc(S(=O)(=O)O)c3cc(S(=O)(=O)O)cc(S(=O)(=O)O)c23)c1)Nc1cccc(C(=O)Nc2ccc(S(=O)(=O)O)c3cc(S(=O)(=O)O)cc(S(=O)(=O)O)c23)c1 | -2.8% (inactive)
O=c1[nH]c2cc([N+](=O)[O-])c([N+](=O)[O-])cc2[nH]c1=O | -12.5% (inactive)
Fc1ccc(C(OCCCc2cnc[nH]2)c2ccc(F)cc2)cc1 | -6.51% (inactive)
Cn1cc(C2=C(c3ccc(Cl)cc3Cl)C(=O)NC2=O)c2ccccc21 | -4.82% (inactive)
NC(N)=NC(=O)c1nc(Cl)c(N2CCCCCC2)nc1N | -4.05% (inactive)
COc1ccccc1CNCCCCCCNCCCCCCCCNCCCCCCNCc1ccccc1OC | -12.8% (inactive)
N#C/C(=C\c1ccc(O)c(O)c1)C(=O)c1ccc(O)c(O)c1 | -4.78% (inactive)
O=c1[nH]c2ccccc2n1CCCN1CCN(C(c2ccccc2)c2ccccc2)CC1 | -4.42% (inactive)
O=c1[nH]c2cc(Cl)c(Cl)cc2[nH]c1=O | -1.44% (inactive)
O=C(Nc1ccccc1)c1cc([N+](=O)[O-])ccc1Cl | -0.866% (inactive)
N.N.O=C(O)C1(C(=O)O)CCC1.[Pt] | 0.443% (inactive)
O=C(O)c1cc(=O)c2c(Cl)cc(Cl)cc2[nH]1 | -2.53% (inactive)
C[C@@H](NC(=O)/C(C#N)=C/c1ccc(O)c(O)c1)c1ccccc1 | -5.22% (inactive)
O=C(c1cc(O)c(O)c([N+](=O)[O-])c1)c1ccccc1F | -8.3% (inactive)
NCCCCCCCCCCN | 2.43% (inactive)
Clc1ccc(N2CCN(Cc3c[nH]c4ncccc34)CC2)cc1 | -2.97% (inactive)
